In all, about 2,300 compounds went through this assay and about 1,500 (65%) were called active. How the calls were made is not given here. The set was probably picked from earlier hits. Some of the results follow. Entries with a potency or affinity are not part of this list.
Test: replicating M. tuberculosis growth inhibition, dose response, non-replicating M. tuberculosis project, H37Rv (AID 492952);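 further: Mycobacterium tuberculosis grown in culture; growth inhibition read after a week of incubation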
Conditions: series mostly up to 50 µM

| SMILES | outcome |
| --- | --- |
| COc1ccc(NCC(=O)N2CCCC2)cc1Cl | inactive |
| CC(=O)c1ccc(NC(=O)CCc2ccc(C)o2)cc1 | inactive |
| CCc1ccc(NC(=O)CCc2ccc(C)o2)cc1 | inactive |
| FC(F)(F)c1nc(SCc2ccc(Cl)cc2Cl)n[nH]1 | inactive |
| Clc1ccc(SCCCCn2ccnc2)cc1 | inactive |
| CCCCOc1ccc(CSCCN)cc1Cl | inactive |
| Cc1ccc(OCCCCn2ccnc2)c([N+](=O)[O-])c1 | inactive |
| CCc1ccc(OCCCC(=O)Nc2nccs2)cc1 | inactive |
| O=C(COc1ccc2ccccc2c1)NNC(=O)c1cccs1 | inactive |
| CCCCCCCCCCn1cc(C(C)=O)c(=O)[nH]c1=O | inactive |
| CCOC(=O)Cc1cc(=O)n2[nH]cc(-c3ccc(Cl)cc3)c2n1 | inactive |
| CCOC(=O)C1(O)CC(C)=NN1C(=O)c1cccc(Br)c1 (stereo not given) | inactive |
| N#Cc1ccc(N=c2ssnc2Cl)cc1 | inactive |
| CC1(C)C[C@H]2C=C(C=O)[C@]3(C=O)C[C@]3(C)[C@H]2C1 | inactive |
| CCc1nnc(N/N=C/c2c(F)cccc2Cl)n1N | inactive |
| CC(C)(C)c1cc(CN2CCC(O)CC2)cc(C(C)(C)C)c1O | inactive |
| COc1ccc(NC(=O)COc2ccc3c(c2)CCC3)cc1 | inactive |
| O=C(COc1ccc(Br)cc1)N/N=C1/SCC(=O)N1Cc1ccccc1 | inactive |
| O=C(COc1ccc(Cl)cc1)Nc1ccccc1Cl | inactive |
| Cc1ccc(OCC(=O)N2CCCc3ccccc32)cc1 | inactive |
| O=C(COC(=O)c1cccc([N+](=O)[O-])c1)NCc1cccs1 | inactive |
| O=C(COc1ccc(Cl)cc1)OCC(=O)N1CCCc2ccccc21 | inactive |
| Cn1c(SCc2c(F)cccc2Cl)nc2c(c1=O)SCC2 | inactive |
| COc1cccc(/C=N/NC(=O)c2ccoc2C)c1O | inactive |

| SMILES | outcome |
| --- | --- |
| Cc1ccc(C(=O)N/N=C/C=C/c2ccccc2)cc1 | inactive |
| CCc1ccc(N=CC2=C(O)CC(c3ccco3)CC2=O)cc1 (stereo not given) | inactive |
| CC(=O)N(c1nnc(-c2ccc(C)cc2)s1)C1CCCC1 | inactive |
| O=C(NCCC1=CCCCC1)c1ccc(Br)o1 | inactive |
| O=C(NCCC1=CCCCC1)c1ccc(F)cc1 | inactive |
| COc1ccccc1-c1cc(SC)c(C#N)c(=O)o1 | inactive |
| COc1ccccc1-c1nnc(-c2ccc(C)cc2)o1 | inactive |
| FC(F)(F)c1ccc(NCCc2ccccc2)nc1 | inactive |
| O=C(COC(=O)c1cccc(C(F)(F)F)c1)NCc1ccccc1 | inactive |
| CCOC(=O)Cc1csc(NC(=O)COc2ccc3c(c2)CCC3)n1 | inactive |
| O=C(CNC(=O)c1ccc(Br)cc1)c1ccc(Br)cc1 | inactive |
| Nc1nnc(SCCCC(=O)c2ccc(Br)cc2)s1 | inactive |
| Cc1ccc(C(=O)N/N=C\c2ccc[nH]2)cn1 | inactive |
| Cc1cccc(C)c1NC(=O)c1sc(N)nc1-c1ccccc1 | inactive |
| COc1cccc(/C=N/N2C(=O)CSC2=S)c1O | inactive |
| O=C(N/N=C\c1ccco1)c1cncc(Br)c1 | inactive |
| Cc1ccc(C(=O)c2cncc(Br)c2)cc1 | inactive |
| Nn1c(SCCOc2ccc(Cl)cc2)nnc1-c1cccnc1 | inactive |
| CSCCC(=O)N1CCCC(N2CCN(c3cccc(C(F)(F)F)c3)CC2)C1 (stereo not given) | inactive |
| CCCNC(=O)c1ccc(COc2ccc(C)cc2)o1 | inactive |
| COC(=O)c1ccc(CO/N=C/c2ccc(OC)cc2)o1 | inactive |
| Cc1cccc2c(CC(=O)O)noc12 | inactive |
| O=C(NNc1ccc([N+](=O)[O-])cc1)c1ccccc1Cl | inactive |
| CC1(C)CC(=O)c2cc(C(=O)NNc3ccccc3)c(=O)n(-c3ccccc3)c2C1 | inactive |

| SMILES | outcome |
| --- | --- |
| Clc1ccc2c(N3CCCC3)ccnc2c1 | inactive |
| Cc1ccc(O)c(C(=O)c2cc(C#N)c(=O)n(-c3nccs3)c2)c1 | inactive |
| Cn1c(=O)c2c(=O)cc(NNC(=O)CC#N)[nH]c2n(C)c1=O | inactive |
| Cc1ccc(/C=C2\SC(=S)N(C3CCS(=O)(=O)C3)C2=O)o1 (stereo not given) | inactive |
| Cc1ccsc1C(=O)OCC(=O)NCCC1=CCCCC1 | inactive |
| O=C(COC(=O)c1cccs1)NCCC1=CCCCC1 | inactive |
| O=C(c1ccc(Cl)cc1)c1nnc(-c2ccncc2)o1 | inactive |
| Cc1ccc(N=N/C(=C\O)C(=O)c2ccncc2)cc1 | inactive |
| O=C(Nc1nnc(-c2ccc(Cl)cc2)o1)c1cccc(N2C(=O)CCC2=O)c1 | inactive |
| CC1(c2nnc(-c3ccccc3)o2)CC(c2ccc(Cl)cc2)=NO1 (stereo not given) | inactive |
| FC(F)(F)c1ccc(-c2nnc(-c3cccnc3)o2)cc1 | inactive |
| CC1=NN(C(=O)COc2ccccc2)C(O)(c2ccccc2)C1 (stereo not given) | inactive |
| CCOc1ccc(CC(=O)N2N=C(C)CC2(O)C(F)(F)F)cc1 (stereo not given) | inactive |
| Nc1nonc1C(=O)NCCN=Cc1cc(Cc2ccccc2)cc(Br)c1O | inactive |
| Cc1nn(C)cc1/C=N/NC(=O)c1sc2ccccc2c1Cl | inactive |
| Cc1cc(C(=O)N/N=C/C=C/c2ccccc2)c(C)o1 | inactive |
| Cc1occc1C(=O)N/N=C/c1ccc[nH]1 | inactive |
| O=C1/C(=C/c2ccco2)CCC1C1CCCC1 (stereo not given) | inactive |
| Cc1cccc2nc(-c3cccnc3)c(NCCC(C)C)n12 | inactive |
| CC1=NN(C(=O)c2ccc(C)o2)C(O)(c2ccccc2)C1 (stereo not given) | inactive |
| Cc1ccc2nc3c(c(N)c2c1)CCN3c1ccccc1 | inactive |
| O=C(CCC1CCCCC1)NCc1cccs1 | inactive |
| CCc1ccc(OCC(=O)c2c(O)c3ccccc3oc2=O)cc1 | inactive |
| C=CCN=C1SC(CC)C(=O)N1S(=O)(=O)c1ccc(C)cc1 (stereo not given) | inactive |

| SMILES | outcome |
| --- | --- |
| c1ccc(Cn2c(SCCN3CCOCC3)nnc2-c2cccnc2)cc1 | inactive |
| O=C(O)c1ccc(CN2C(=O)CSC2=S)cc1 | inactive |
| COc1ccc(CN=C2NN=C(c3ccc(Cl)cc3)CS2)cc1 | inactive |
| CN(C)CCN1C(=O)c2oc3ccccc3c(=O)c2C1c1cccc(Br)c1 (stereo not given) | inactive |
| CC12CC3CC(C)(C1)CC(C(=O)N1CCCC1)(C3)C2 | inactive |
| Cc1ccc(NC(=O)CNc2ccc(OC(C)C)cc2)cc1 | inactive |
| Cc1ccc(NC(=O)COc2ccccc2)cc1Cl | inactive |
| CNCc1ccccc1Sc1cc(O)ccc1O | inactive |
| CC1(C)CC(=O)C2=C(C1)OC(N)=C(C#N)C2C#Cc1ccccc1 (stereo not given) | inactive |
| CCOC(=O)Cc1ccc(NCc2ccc(Cl)cc2)cc1 | inactive |
| CC1=NN(C(=O)COc2ccccc2C)C(O)(c2ccc(Cl)cc2)C1 (stereo not given) | inactive |
| Cc1ccccc1OCCC(=O)OCC(=O)NNC(=O)c1cccs1 | inactive |
| Cc1ccc2c(c1)C(=O)C(=O)N2CCCOc1ccccc1 | inactive |
| CC1=CC(C)(C)Nc2ccc(OC(=O)CN3C(=O)c4ccccc4C3=O)cc21 | inactive |
| N=c1oc2ccccc2cc1C(=O)Nc1ccccc1 | inactive |
| c1ccc(OCc2nnc3sc(-c4cccs4)nn23)cc1 | inactive |
| O=c1[nH][nH]c(-c2ccccc2O)c1C(C[N+](=O)[O-])c1cccc(Cl)c1 (stereo not given) | inactive |
| Clc1ccc(OC2CCN(Cc3nc(CC4CC4)no3)CC2)cc1 | inactive |
| CCOc1ccc(OCC(=O)OCc2cc(=O)n3cc(Br)ccc3n2)cc1 | inactive |
| CCOC(=O)Cn1nc(/C=C/c2ccccc2)ccc1=O | inactive |
| COc1ccc(-c2nnn(Cc3ccccc3)n2)cc1 | inactive |
| O=C(CNC(=O)c1ccccc1)OC1CCCCC1 | inactive |
| O=C1CC(Sc2ncccn2)C(=O)N1c1ccccc1C(F)(F)F (stereo not given) | inactive |
